# From PubChem BioAssay AID1220 (Sanford-Burnham Center for Chemical Genomics, 2008)
# “And” between values parts separate entries of the source, which are not always exact repeats. Equal values may be shown once. The whole screen tested about 190,000 compounds, of which about 1,300 (0.68%) were called active. Rule as the data show it: active = inhibition above about 50%; inactive = the rest. Shown is part of a subset that was picked to be rich in actives.
# Molecular target: Mannose-6-phosphate isomerase (Homo sapiens) (UniProt P34949)
# Sequence (P34949 whole entry, looked up): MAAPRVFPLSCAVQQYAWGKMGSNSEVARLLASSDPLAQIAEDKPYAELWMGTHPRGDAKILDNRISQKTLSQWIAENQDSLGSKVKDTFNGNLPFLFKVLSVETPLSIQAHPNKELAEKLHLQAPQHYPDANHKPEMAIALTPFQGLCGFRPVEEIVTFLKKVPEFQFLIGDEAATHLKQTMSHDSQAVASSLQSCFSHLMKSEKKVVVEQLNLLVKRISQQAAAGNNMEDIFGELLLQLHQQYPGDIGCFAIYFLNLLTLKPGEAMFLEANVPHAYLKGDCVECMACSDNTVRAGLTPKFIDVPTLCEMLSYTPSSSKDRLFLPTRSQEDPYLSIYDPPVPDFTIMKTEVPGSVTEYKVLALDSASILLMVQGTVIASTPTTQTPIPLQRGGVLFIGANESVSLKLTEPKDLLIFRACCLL
# Assay: human PMI inhibitors, high substrate, primary screen, biochemical, fluorescence intensity, high mannose 6-phosphate (AID 1220)
# Details: recombinant PMI enzyme, coupled fluorescence intensity; at 20 µM; hits give high values
row,SMILES,inhibition
1,CN(C)S(=O)(=O)c1cccc(NC(=O)c2ccc(N3CCOCC3)c([N+](=O)[O-])c2)c1,8.9% (inactive)
2,Nc1nc(Cl)cc(Sc2ccc3ccccc3c2)n1,1% (inactive)
3,O=C1COc2ccc3ccccc3c2CN1,-0.8% (inactive)
4,Cc1ccccc1C(=O)NC(=S)Nc1ccc(S(=O)(=O)N2CCOCC2)cc1,3.6% (inactive)
5,COc1ccccc1-c1nc2ccccc2nc1-c1ccccc1,12.5% (inactive)
6,CCOC(=O)C1=C(C)NC(C)=C(C(=O)OC)C1c1cccc([N+](=O)[O-])c1 (stereo unspecified),9.7% (inactive) and -2% (inactive)
7,COc1cccc(C=Nc2ccc3c(c2)OCCO3)c1O,34.6% (inactive)
8,Cc1c(C(=O)Oc2cccc3cccnc23)oc2ccccc12,50% (active)
9,O=C(Oc1cccc2cccnc12)c1cccc(N2C(=O)C3C4CCC(C4)C3C2=O)c1 (stereo unspecified),51.9% (active)
10,CCCC(=O)NC1=C(C#N)C2(CCCCC2)Cc2ccccc21,-7.8% (inactive)
11,N#CC1=C(N)Oc2c(ccc3ccccc23)C1c1cccs1 (stereo unspecified),3.4% (inactive)
12,c1ccc(-c2csc3ncnc(NCCCN4CCOCC4)c23)cc1,-16.3% (inactive)
13,COc1ccccc1-n1c(N)c(C(=O)NCC2CCCO2)c2nc3ccccc3nc21 (stereo unspecified),-18.2% (inactive)
14,O=C(CCCCCn1c(=S)[nH]c2ccccc2c1=O)NCc1ccc2c(c1)OCO2,-9.7% (inactive)
15,CCC(=O)NC(c1ccc(N(C)C)cc1)c1c(O)ccc2ccccc12 (stereo unspecified),62% (active)
16,CC(C)(CO)Nc1ccc([N+](=O)[O-])cc1[N+](=O)[O-],0.9% (inactive)
17,CN1CC=C2C(C#N)=C(N)C(C#N)(C#N)[C@H](c3ccoc3)[C@H]2C1,15.1% (inactive)
18,O=c1oc(-c2cccs2)nc2ccc(Br)cc12,-3% (inactive)
19,Cn1c(Cn2c(=O)sc3ccccc32)nnc1SCC(=O)Nc1ccccc1F,0.2% (inactive)
20,COc1ccc(CC(=O)Nc2ccccc2C(=O)N2CCOCC2)cc1,5.3% (inactive)
21,O=C(Cc1csc(N2CCOCC2)n1)N/N=C/c1ccc(Cl)cc1Cl,4.5% (inactive)
22,CCOC(=O)c1nn(-c2ccccc2)c(=O)c2c(NC(C)=O)scc12,0% (inactive)
23,Cc1ccc(C(=O)NNc2cc(N3CCCC3)nc(N3CCCC3)n2)cc1,51.4% (active)
24,CC(CCc1ccccc1)NC(=O)CN1CCc2ccccc2C1 (stereo unspecified),3.9% (inactive)

row,SMILES,inhibition
1,CC(C)N1C(=O)CC(Nc2cccc3cccc(N)c23)C1=O (stereo unspecified),64.5% (active)
2,CCOC(=O)c1cccc(NC(=O)CN(c2ccc(OC)cc2)S(=O)(=O)c2c(C)noc2C)c1,19.2% (inactive)
3,Cc1cc(NC(=O)COC(=O)C2COc3ccccc3O2)no1 (stereo unspecified),-4.4% (inactive)
4,O=C(CCN1C(=O)c2ccccc2C1=O)N(CCO)Cc1ccccc1,0.1% (inactive)
5,O=C1CN(CC(=O)N2CCOCC2)c2ccccc2O1,51.9% (active)
6,O=c1cc(Nc2ccc3c(c2)OCO3)[nH]c(=O)n1-c1ccc(Br)cc1,1.9% (inactive)
7,O=C1OCCC1Sc1nc2ccccc2c(=O)n1Cc1ccccc1 (stereo unspecified),-1.6% (inactive)
8,O=C1CC(N2CCN(c3ccccc3)CC2)C(=O)N1c1ccc2c(c1)OCO2 (stereo unspecified),-2% (inactive)
9,O=C(COC(=O)c1nc(Cl)ccc1Cl)Nc1ccc2c(c1)OCO2,8.3% (inactive)
10,COc1ccc(-c2nc(N3CCCC3)[nH]c(=O)c2C#N)cc1,-5.5% (inactive)
11,COc1cc(C=C2C(=O)c3ccccc3C2=O)cc(OC)c1OC,-22.9% (inactive)
12,Oc1ccc(/C=N/Nc2nc(N3CCCCCC3)nc(N3CCCCCC3)n2)c(O)c1,19.9% (inactive)
13,COC(=O)C1=C(C)N(c2ccc(OC)c(OC)c2)C(=O)C1,-12.5% (inactive)
14,O=C1NC(CCc2ccccc2)C(=O)N1Cc1ccc(Br)cc1 (stereo unspecified),10.5% (inactive)
15,CC(C)C(=O)Nc1ccc(C(=O)N2CCCCCC2)cc1,-8.1% (inactive)
16,COc1ccc(N/C(C)=C/C(=S)Nc2ccccc2)cc1,50.1% (active)
17,Cc1cc(-c2ccco2)n(CC(=O)O)n1,-2.6% (inactive)
18,CCOc1cc(/C=C2\C(=O)N(CCc3ccc(OC)c(OC)c3)C(C)=C2C(=O)OC)ccc1O,50.6% (active)
19,COc1ccccc1OC(C)c1nnc(SCC(=O)Nc2c(C)n(C)n(-c3ccccc3)c2=O)n1-c1ccccc1 (stereo unspecified),6.4% (inactive)
20,CCOc1ccc(C(C)=O)cc1CSc1nnc(-c2cccs2)n1CC1CCCO1 (stereo unspecified),10.7% (inactive)
21,CCOc1ccc(CNC(=O)CCc2cn(Cc3ccccc3)c3ccccc23)cc1,0.6% (inactive)
22,CCCC(C(=O)NC1CCCC1)N(Cc1ccc2c(c1)OCO2)C(=O)c1snc(C(N)=O)c1N (stereo unspecified),-8.2% (inactive)
23,CC(=O)Nc1cccn(Cc2c(Cl)cccc2Cl)c1=O,8.5% (inactive)
24,CCOc1cc(N2CCOCC2)c(OCC)cc1NC(=O)Cc1cccc2ccccc12,-0.6% (inactive)

row,SMILES,inhibition
1,COc1ccccc1CNC(=O)Nc1cccs1,-15.1% (inactive)
2,CN(N)c1ccc2c(C(F)(F)F)cc(C(F)(F)F)nc2n1,-11.3% (inactive)
3,COc1ccc(OC)c2c1C(=O)c1ccccc1C2=O,-55.2% (inactive)
4,CC1(C)Oc2ccc(C(=O)N3CCOCC3)cc2N(CC(=O)Nc2ccccc2)C1=O,6.6% (inactive)
5,COc1ccccc1NC(=O)NCC(c1ccco1)N1CCCCC1 (stereo unspecified),0.2% (inactive)
6,NC(=O)C1=C[C@H](c2ccc(C(F)(F)F)cc2)C[C@H](OCCCCO)O1,53.7% (active)
7,CCN1CCN(Cc2nc3c(c(=O)n(C)c(=O)n3C)n2CCc2ccccc2)CC1,-1.1% (inactive)
8,COc1ccc(C2CC(c3c(Cl)cccc3Cl)n3nc(N)nc3N2)cc1 (stereo unspecified),56.3% (active)
9,CC(=O)N1c2ccccc2C(C)(C)C2CCC(C)CC21 (stereo unspecified),-3.5% (inactive)
10,CCOc1ccc(Br)cc1S(=O)(=O)Nc1ccccc1N1CCOCC1,-0.7% (inactive)
11,CC1(C)Cc2ccccc2C2=C(C(=O)N3CCCCCC3)C(=O)C(=O)N21,60.5% (active)
12,COc1ccc2c(c1)CC/C(=C\C=C\c1ccccc1OC)C2=O,53.3% (active)
13,CN(C)NC(=S)Nc1ccc2nc(-c3ccccn3)c(-c3ccccn3)nc2c1,-38.7% (inactive)
14,N#CC1=C(N)OC2=C(CN(Cc3ccccc3)C/C2=C\c2cccnc2)C1c1cccnc1 (stereo unspecified),11.3% (inactive)
15,Cc1cc(O)cc(O)c1C(=O)Cc1ccccc1,-2.6% (inactive)
16,O=C(COC(=O)Cc1ccccc1[N+](=O)[O-])NC1CCCC1,55.4% (active)
17,Cc1[nH][nH]c(=O)c1C(c1ccc(-c2ccc(Cl)c(Cl)c2)o1)c1c(C)[nH][nH]c1=O,-45.1% (inactive)
18,CCOC(=O)C1(Cc2ccccc2C)CCCN(Cc2cn(C)nc2C)C1 (stereo unspecified),12.5% (inactive)
19,Cc1nc2c3cc(F)ccc3n(Cc3ccccc3F)c2s1,14.7% (inactive)
20,Cn1c(C(=O)N2CCCc3ccccc32)cc2sccc21,-3.3% (inactive)
21,CN(C)N1C(N)=C(C#N)C(c2cccnc2)C2=C1CCCC2=O (stereo unspecified),57.9% (active)
22,CCOC(=O)c1c(C)oc2c1c(C(c1cccnc1)N1CCCCC1)c(O)c1ccccc12 (stereo unspecified),26.9% (inactive)
23,CCN1C(=O)C2C(c3cccc(F)c3)NC(CC)(C(=O)OC)C2C1=O (stereo unspecified),2.1% (inactive)
24,CC(C)c1ccc(NC(=O)COc2ccccn2)cc1,4.4% (inactive)

row,SMILES,inhibition
1,NC(=O)c1ccc(Oc2cccc3cccnc23)c([N+](=O)[O-])c1,50.2% (active)
2,COc1ccc(C2=COc3ccccc3C(=O)N2)cc1,-6.2% (inactive)
3,COCCn1c(C)cc(C(=O)CSc2nc3ccccc3o2)c1C,-1.7% (inactive)
4,CC1=CC2(O)OCCN(CCO)C2=CC1=O (stereo unspecified),57.4% (active)
5,CCOC(=O)C1CCCN(C(=O)c2ccc(C)cc2O)C1 (stereo unspecified),1.2% (inactive)
6,O=C(CN1C(=O)S/C(=C\c2ccc(O)cc2)C1=O)c1ccccc1,12.5% (inactive)
7,CC1(C)Oc2ccc3ccc(=O)oc3c2/C(=C/Nc2ccc(O)cc2)C1=O,14.8% (inactive)
8,COc1ccc(N2C(C(C)=O)=NN(c3ccccc3)C2c2cccs2)cc1 (stereo unspecified),10.7% (inactive)
9,COc1cc(CN2CCN(C(=O)CC(C)C)CC2)cc(OC)c1O,55.5% (active)
10,Cn1c(-c2ccccc2)c(C(=O)CCl)c2ccccc21,-33.5% (inactive)
11,CN(C)c1ccc(/C(=N\O)c2ccccc2)cc1,5.9% (inactive)
12,Cc1ccc(-c2nc(C3CCCN(S(=O)(=O)c4ccc(C)cc4)C3)no2)cc1 (stereo unspecified),5.6% (inactive)
13,COc1ccc(-c2nc(S(=O)(=O)c3ccccc3)c(N3CCOCC3)o2)cc1,3.3% (inactive)
14,O=C(CNS(=O)(=O)c1ccccc1F)Nc1ccc(N2CCOCC2)cc1,1% (inactive)
15,COC(=O)C1=C(C)N(C)C(=O)NC1c1cc2c(cc1[N+](=O)[O-])OCO2 (stereo unspecified),42.7% (inactive)
16,Cc1nn(-c2ccccc2)c(Cl)c1/C=N/NC(=O)c1cccnc1,-3.1% (inactive)
17,O=C(COC(=O)c1cc(=O)c2ccccc2o1)NC1CCCC1,30.5% (inactive)
18,Cc1cccc(OC(=O)CCN2C(=O)C3C4C=CC(C5CC45)C3C2=O)c1C (stereo unspecified),-6.4% (inactive)
19,COc1cccc(CC2(CO)CCN(Cc3ccc4cccc(F)c4n3)CC2)c1,13.1% (inactive)
20,CC(C)=C1C2C=CC1C(C(=O)Nc1cccc(C)c1)C2C(=O)O (stereo unspecified),0.3% (inactive)
21,CN(Cc1nccn1C)C(=O)CC1C(=O)NCCN1CC(c1ccccc1)c1ccccc1 (stereo unspecified),25.1% (inactive)
22,O=C(Cc1csc(N2CCOCC2)n1)N/N=C/c1cccc(O)c1,6.6% (inactive)
23,O=S1(=O)N=C(N2CCc3ccccc3C2)c2ccccc21,-8.5% (inactive)
24,Cc1ccc(N(C(=O)C2CCCO2)C2C=CS(=O)(=O)C2)cc1Cl (stereo unspecified),0.2% (inactive)
